Here are results for nine compounds from PubChem BioAssay (NCI).

Compounds without any hit were thinned out: in the full panel of roughly 83,000, 20% have a hit.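 Step 1: grow cells in 96-well plates. Step 2: add test compound at a single concentration. Step 3: incubate 48 h. Step 4: record percent growth.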 Values without a mark were called inactive. Active and inactive are the calls of the source. How the source made its calls: active means growth percent below 10; inactive means the rest.

What all share (assay): NCI-60 one-dose screen, 48 h (100 = growth as untreated, 0 = no growth, -100 = all killed)
Conditions in all cases: 10 µM

Test [1] relates to HT29 colon.
Test [2] has as its system SNB-75 CNS.
The test system of test [3] is SNB-19 CNS.
Test [4] deals with U251 CNS.
Test [5] relates to PC-3 prostate.
Test [6] deals with SK-MEL-5 melanoma.
For test [7], the system named is UACC-62 melanoma.
For test [8], the system named is LOX IMVI melanoma.
For test [9], the system named is SK-MEL-28 melanoma.
Test [10] concerns SK-MEL-2 melanoma.
Test [11] has as its system EKVX NSCLC.
Test [12] concerns SN12C renal.
Test [13] has as its system UO-31 renal.
In test [14] the test system is TK-10 renal.
Test [15] relates to ACHN renal.
Test [16] relates to A498 renal.
Test [17] deals with CCRF-CEM leukemia.
Test [18] deals with MOLT-4 leukemia.
Test [19] has as its system SR leukemia.
Test [20] relates to CAKI-1 renal.

With `CCOC(=O)c1ccc(NC(=O)Nc2ncc(Cl)cc2Cl)cc1`, the growth was 95.3% in [1]; 119% in test [2]; 106% in [3]; 99.2% in [4]; 77% in test [5]; 104% in test [6]. Also, the growth in test [7] was 87%; in test [8], 110%; in test [9], 106%; in [10], 102%; in [11], 111%; in test [12] it was 86.8%. Also, the growth is 96.4% in test [13]; 108% in test [14]; 107% in test [15]; 91.9% in test [16]; 81.7% in test [17]; 93.2% in test [18]. Besides, the growth in [19] was 95.9%.
Take `CC(C)N(CCNc1nc(C(Cl)(Cl)Cl)nc2cc(Cl)ccc12)C(C)C`: the growth in [1] is -32.9% (active); in [2], 8.33% (active); in [3], 22.9%; in test [4], -61.5% (active); in test [5] it was -5.1% (active); in test [6], -97% (active). For the same compound, the growth in test [7] is -62.2% (active); in test [8] it was -80.2% (active); in test [9], -80.9% (active); in test [10] it was -60% (active); in test [11] it was 8.11% (active); in test [12] it was 17.9%. Moreover, the growth in test [13] is -29% (active); in [14], -84.3% (active); in test [15], -36.2% (active); in [20], -84.1% (active); in [17] it was -8.62% (active); in test [18] it was -21.4% (active). For the same compound, the growth in test [19] was -28.4% (active).
`O=c1[nH]c2ccc(Cl)cc2c2ccccc12`: the growth in test [1] is 70.3%; in test [2], 33.2%; in test [3], 65.9%; in test [4] it was 65.9%; in test [5], 92.8%; in test [6], 70.6%. The growth was 88.3% in test [7]; 98.5% in test [8]; 94.6% in test [9]; 107% in test [10]; 41.8% in [11]; 87.8% in test [12]. Also, the growth was 20.2% in [13]; 81% in test [14]; 48.9% in test [15]; 43.2% in [20]; 99.3% in [17]; 119% in test [18]. In addition, the growth in [19] is 75.4%.
For `COc1ccccc1/C=C/C(=O)c1ccccc1`, the growth in test [1] is 54.2%; in [2] it was 87.8%; in test [3] it was 99.4%; in [4], 58.4%; in [5], 54.5%; in test [6] it was 82.1%. In addition, the growth was 67.3% in [7]; 59.8% in [8]; 97.5% in test [9]; 84% in [10]; 98.6% in test [11]; 91.6% in [12]. For the same compound, the growth in test [13] is 60.1%; in test [14], 104%; in test [15], 84.2%; in test [16], 108%; in test [17] it was 29%; in test [18], 46%. For the same compound, in test [19], the growth is 10.5%.
In the case of `Cc1cc(N(CCCNc2ccnc3cc(Cl)ccc23)Cc2ccc3c(c2)OCO3)nc(N2CCOCC2)n1`, the growth in [1] is 3.19% (active); in test [2], 61.4%; in test [3], 32.3%; in test [4], 5.18% (active); in test [5], 27.1%; in test [6], -88.1% (active). Also, the growth was 27.1% in test [7]; -24.2% (active) in test [8]; -44.7% (active) in test [9]; 32.4% in [10]; 66.5% in [11]; 44.7% in test [12]. Besides, the growth is 3.36% (active) in test [13]; 13.9% in [14]; 14.3% in test [15]; 54.1% in [16]; -8.38% (active) in [17]; -15.9% (active) in [18]. In addition, the growth in test [19] was -27.7% (active).
`CC1(C)CCC(=NNC(N)=S)CC1`: the growth in [1] is 95.1%; in test [2], 88.2%; in test [3], 108%; in test [4], 105%; in test [5], 109%; in [6], 111%. The growth in test [7] is 103%; in [8], 89%; in [9] it was 115%; in test [10], 130%; in test [11], 90%; in test [12] it was 105%. For the same compound, the growth in [13] is 83.9%; in test [14], 75.9%; in [15], 99.7%; in test [20], 96.2%; in test [17] it was 30.3%; in test [18], 99.8%. For the same compound, the growth in test [19] was 116%.
Consider `CCOC(=O)C1CCc2c(ccc3ccccc23)N1CCC#N` (stereo unspecified), for which the growth was 100% in [1]; 74.2% in test [2]; 99% in test [3]; 89.7% in test [4]; 84.9% in [5]; 89.2% in test [6]. Moreover, the growth is 91% in test [7]; 85.7% in test [8]; 91.2% in test [9]; 134% in test [10]; 92.8% in test [11]; 98.7% in [12]. Also, the growth in [13] is 74.9%; in test [14], 116%; in test [15] it was 115%; in test [20] it was 80.2%; in test [17], 89.2%; in [18], 77.9%. Further, the growth in [19] is 63%.
For `CN(C)CC(O)c1ccc2cc(Br)c3ccccc3c2c1` (stereo unspecified), the growth was 22% in [1]; 41.8% in [2]; 64.7% in [3]; 56.4% in test [4]; 49% in test [5]; 62.3% in [6]. In addition, the growth in test [7] is -64.8% (active); in [8], 28.9%; in [9] it was 32.7%; in [10] it was 102%; in test [11] it was 58.5%; in test [12], 53.9%. The growth is 57.6% in test [13]; 81.8% in test [14]; 17.2% in [15]; 23.9% in test [16]; 57.9% in test [17]; 31% in test [18]. For the same compound, in test [19], the growth is 4.67% (active).
As to `CCN(CC)Cc1cc(Nc2ccnc3cc(Cl)ccc23)ccc1OC`, the growth in [1] was 33.7%; in test [2], 86.8%; in test [3], 94.1%; in test [4], 82%; in test [5], 66.7%; in test [6], 91.6%. The growth is 104% in test [7]; 47.7% in test [8]; 108% in test [9]; 116% in test [10]; 97.2% in test [11]; 91.2% in test [12]. Also, the growth in test [13] was 55.9%; in test [14] it was 94.9%; in test [15], 97%; in [20], 102%; in test [17], 69.1%; in test [18], 78.9%. Besides, in test [19], the growth is 83.2%.
